# From PubChem BioAssay
# ClpP mod: qHTS Assay for Activators of ClpP | ATP-dependent Clp protease proteolytic subunit (Bacillus subtilis (strain 168)), P80244 | purified B. subtilis ClpP, FRET peptide cleavage, 20 min | Potency, µM (titrated, usually from 57.5 µM), inactives show at the top dose activity change, negative = active | 1.9% of 340,000 active | AID 651965, 2013; active = well fitted falling curve with a large enough effect; inconclusive = small, poorly fitted or top-dose-only effect; inactive = no such curve, though single readings can be large or run the other way; note: potency is the fitted concentration of half-maximal effect; the source files actives as falling curves though it sought activators and does not explain the sign; nearly all actives have a fitted effect of over 65% in size
#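 ClpP 10 microg/mL final, pH 8 Tris/KCl buffer with BSA, glycerol, Tween-20; compound pinned in; FRET-FV substrate; RT 20 min; Ex320/Em430; ΔFRET vs ADEP 5.8 microM, DMSO, no enzyme.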
# TRPV1 potentiator: HTS Assay for Compounds that Act as Potentiators of the Vanilloid Receptor 1 | TRPV1-expressing cells, Fluo-8 calcium influx, capsaicin EC20 potentiation | potentiation, % at 8.33 µM | Transient receptor potential cation channel subfamily V member 1 (Homo sapiens), Q8NER1 | AID 540277, 2011 | 0.02% of 320,000 active; in the data active = potentiation above about 80%; inconclusive = between about 30% and that limit; note: 0% is about no effect
# Target sequence (Q8NER1 whole entry, looked up): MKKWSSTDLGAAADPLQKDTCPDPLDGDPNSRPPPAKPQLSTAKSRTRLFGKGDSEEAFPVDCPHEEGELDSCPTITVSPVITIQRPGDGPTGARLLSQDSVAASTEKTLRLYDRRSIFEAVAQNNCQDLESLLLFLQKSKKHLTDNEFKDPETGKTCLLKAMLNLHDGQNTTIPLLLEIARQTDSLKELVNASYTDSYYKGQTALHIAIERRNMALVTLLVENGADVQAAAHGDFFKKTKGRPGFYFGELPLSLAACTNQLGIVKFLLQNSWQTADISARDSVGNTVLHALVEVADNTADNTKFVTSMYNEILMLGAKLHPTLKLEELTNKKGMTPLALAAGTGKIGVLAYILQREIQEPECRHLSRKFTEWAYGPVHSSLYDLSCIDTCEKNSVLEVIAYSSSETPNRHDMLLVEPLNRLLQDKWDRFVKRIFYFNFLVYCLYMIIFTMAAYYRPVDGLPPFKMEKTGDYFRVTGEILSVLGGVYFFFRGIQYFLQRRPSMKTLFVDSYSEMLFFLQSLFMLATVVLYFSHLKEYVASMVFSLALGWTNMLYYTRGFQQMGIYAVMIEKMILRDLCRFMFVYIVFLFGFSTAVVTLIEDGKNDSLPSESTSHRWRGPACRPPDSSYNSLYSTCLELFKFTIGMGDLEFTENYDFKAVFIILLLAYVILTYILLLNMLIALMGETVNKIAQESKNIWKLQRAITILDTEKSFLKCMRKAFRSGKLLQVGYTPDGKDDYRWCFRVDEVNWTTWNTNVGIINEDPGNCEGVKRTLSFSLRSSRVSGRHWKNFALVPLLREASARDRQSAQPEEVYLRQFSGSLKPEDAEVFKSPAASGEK
#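 Fluo-8 calcium influx in TRPV1-expressing cells, kinetic read (ex 480/em 520 nm). Compound added and read 3 min for agonist activity, followed by capsaicin at EC20 final and 2 min further read for enhancement.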
# hERG WT inh: qHTS for Inhibitors of KCHN2 3.1: Wildtype qHTS; Voltage-gated inwardly rectifying potassium channel KCNH2 (Homo sapiens), Q12809; U2OS, BacMam KCNH2, thallium flux FluxOr; hits give low values; activity change, % at 1.84 µM; 0.37% of 340,000 active; AID 720551, 2013;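 active = maximum activity change below -70%; inconclusive = maximum activity change between -70% and -50%; inactive = maximum activity change above -50%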; note: % is set by controls: 0 for no effect and ±100 for the full control effect
#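 U2OS cells transduced with wild-type KCNH2 virus are loaded with FluxOr dye for 45 min, and thallium flux is measured in kinetic reads before and after stimulation buffer. Rate constants are normalized to DMSO controls.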
# TRPV1 ag: HTS Assay for Compounds that Act as Agonists of the Vanilloid Receptor 1. 0.19% of 320,000 active. activation, % at 8.33 µM. TRPV1-expressing cells, Fluo-8 calcium influx, agonist mode. Transient receptor potential cation channel subfamily V member 1 (Homo sapiens), Q8NER1. AID 540275, 2011; in the data active = activation above about 80%; inconclusive = between about 30% and that limit; note: 0% is about no effect
#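 Fluo-8 calcium influx in TRPV1-expressing cells, kinetic read (ex 480/em 520 nm). Compound added and read 3 min for agonist activity, followed by capsaicin at EC20 final and 2 min further read for enhancement.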
# KCNH2 3.1 block: qHTS for Inhibitors of KCHN2 3.1: Mutant qHTS | Potassium voltage-gated channel subfamily H member 2, brain isoform KCNH2 3.1 (human) | U2OS KCNH2 3.1, thallium flux FluxOr; hits give low values | activity change, % (tested at about 1.8 µM) | 0.95% of 340,000 active;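 active = maximum activity change below -70%; inconclusive = maximum activity change from -70% to -50%; inactive = maximum activity change above -50%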;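 note: thallium influx rate constant from kinetic fluorescence after stimulation buffer; % is set by controls: 0 for no effect and ±100 for the full control effect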
#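 Steps: virus added to U2OS suspension (4 h, RT, dark); medium with 10% FBS added, cells plated, 37 C overnight; FluxOr/Red40 loading buffer 45 min RT; stimulation buffer, 2 min kinetic read; rate constant normalized.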
# p53 reactivator: qHTS assay for re-activators of p53 using a Luc reporter; H1299 p53-A138V BP100-luciferase reporter, luminescence, 24 h; Potency, µM (highest dose often 92.2 µM), without a hit: at the highest dose activity change, positive = activation, most hits filed as activators; 0.063% of 320,000 active; AID 504706, 2011; active = well fitted activation curve with a large enough effect; inconclusive = small, poorly fitted or top-dose-only effect; inactive = no such curve, though single readings can be large or run the other way; note: potency is the fitted concentration of half-maximal effect; % of control where 0% means no effect; nearly all actives have a fitted effect of over 45% in size
#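 H1299 (p53-null), stable ts p53-A138V + BP100-Luc; 1000 cells/well, Opti-MEM/10% FBS; cpd 4 pt, 1:5; 24 h, 37 deg C, 5% CO2; detection reagent 10 min RT; luminescence.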
# Active calls of the source: *; ? = inconclusive; · = not tested or not shown. Compounds with a hit are over-represented: about 2.6% of the library has one in this group of screens.
SMILES,ClpP mod,TRPV1 potentiator,hERG WT inh,TRPV1 ag,KCNH2 3.1 block,p53 reactivator
O=C1c2ccccc2C(=O)N1c1ccc(S(=O)(=O)N2CCOCC2)cc1,2.8%,·,·,·,·,·
Cc1cc(C)cc(-n2ccn3c(CC(C)(C)CC(=O)O)nnc3c2=O)c1,-4.2%,·,·,·,·,·
Cc1sc(N)c(C#N)c1C,14.1µM*,-4.8,-9.0,-0.6,-19.9,4.6%
Cc1cccc(CCNS(=O)(=O)c2ccc(S(=O)(=O)N3CCCCC3)cc2)c1,-0.7%,-1.0,2.7,13.7,-11.8,0.0%
S=c1[nH]nc(Nc2ccc(Cl)cc2)s1,2.9%,4.5,11.6,-12.8,-90.7*,1.3%
CC(C)n1cc(CN2CCCC(C(=O)Nc3cccc(-c4cc5ccccc5[nH]4)c3)C2)cn1 (configuration not stated),·,24.2,-19.3,0.1,-94.6*,-3.0%
Cc1nnc2c(Oc3ccccc3)nc3ccccc3n12,-3.0%,0.6,2.6,-1.6,10.4,3.9%
O=C(Nc1ccccc1C(=O)Nc1ccccn1)c1ccc([N+](=O)[O-])cc1,31.6µM*,-2.0,20.4,8.2,-13.2,3.1%
CC(C)CN1CCC(=O)N(CCOc2ccccc2)CC1,0.4%,6.3,9.7,0.6,-12.3,24.7%
COc1ccc(CNC(=O)CCn2c(=O)[nH]c3ccccc3c2=O)cc1,28.2µM*,8.6,4.9,-2.6,5.5,1.0%
CN(C)c1ccc(/C=C(\C#N)C(=O)c2ccccc2)cc1,1.0%,22.2,-8.3,83.7*,-22.4,?
COc1ccc2oc(=O)cc(CN3CCN(Cc4ccccc4)CC3)c2c1,?,·,36.1,·,-17.3,·
Cc1c(C(=O)OCC(=O)NCCN2C(=O)CSC2=O)oc2c1ccc1ccccc12,31.6µM*,8.8,-0.7,-0.5,2.8,-1.6%
CN(C)CCN1CCN(C2CN(Cc3cn(Cc4ccc(Cl)cc4)nn3)S(=O)(=O)C2)CC1 (configuration not stated),2.6%,·,·,·,·,·
Cc1cc(C(=O)Nc2ccc([N+](=O)[O-])cn2)cs1,1.2%,-35.6,-2.6,82.5*,10.3,·
CCOC(=O)Cn1c2ccccc2n2nc(CCC(=O)O)c(=O)nc12,·,-11.0,2.5,5.1,4.2,8.3%
CCOC(=O)c1c(Nc2ccc(F)cc2)nnc(-c2ccccc2)c1-c1ccccc1,0.4%,·,·,·,·,·
CCCCN(C(=O)C1CC(=O)N(c2ccc3c(c2)OCCO3)C1)c1c(N)n(CC(C)C)c(=O)[nH]c1=O (configuration not stated),·,-11.6,-151.8*,2.5,-192.4*,-0.7%
CC1(C)NC(=O)N(CC(O)CN(Cc2ccccc2)Cc2ccccc2)C1=O (configuration not stated),0.0%,-3.1,16.8,82.5*,-2.1,-11.8%
CN(Cc1ccccc1)C(=O)c1ccc(CSc2nc3cccnc3n2Cc2ccccc2)cc1,4.7%,·,·,·,·,·
C=CCn1c(=O)/c(=C/c2ccc(Cl)cc2)s/c1=C(\C#N)c1nnc2n1CCCCC2,0.6%,·,0.1,·,-87.1*,·
Cc1ccc(S(=O)(=O)N(CC(=O)Nc2ccc3c(c2)OCO3)c2ccc(C)c(Cl)c2)cc1,-3.0%,·,·,·,·,·
CC1CCN(S(=O)(=O)c2ccc3c(c2)c(=O)c(C(=O)N2CCOCC2)cn3C)CC1,-3.6%,-9.9,-4.7,0.2,-127.1*,6.0%
COc1ccc(OC)c(NC(=O)Cn2c(=O)n(Cc3ccco3)c(=O)c3cc(OC)c(OC)cc32)c1,-8.6%,·,·,·,·,·
Cc1cc(Oc2ccccc2)nc(C#N)n1,-1.7%,·,·,·,·,·
SMILES,ClpP mod,TRPV1 potentiator,hERG WT inh,TRPV1 ag,KCNH2 3.1 block,p53 reactivator
Cc1cc(C(=O)N2CCC2(C)C(=O)NS(=O)(=O)c2cccc(OC(F)F)c2)nn1C (configuration not stated),0.9%,·,·,·,·,·
COc1ccc(CCN(Cc2cc3cc(C)ccc3[nH]c2=O)C(=O)N2CCCC2)cc1OC,-8.5%,10.1,5.2,-2.8,-3.4,-19.0%
COc1ccccc1-c1nc(-c2ccc(C)nc2OC)no1,14.1µM*,4.9,-8.2,2.6,5.4,?
COc1ccc2cc(S(=O)(=O)NC3CC(C)(C)NC(C)(C)C3)ccc2c1,28.2µM*,-11.0,3.8,6.7,0.0,0.7%
CCc1cc(-c2onc(C)c2-c2cscn2)c(O)cc1OC,·,10.3,-3.3,1.5,-89.5*,-5.5%
Cc1cccc(-c2cnc(C(O)c3ccc(-c4ccccc4)cc3)[nH]2)c1 (configuration not stated),-4.6%,·,·,·,·,·
O=C(OCc1nc2ccccc2s1)c1cc2ccccc2oc1=O,·,5.5,·,1.3,·,?
Cn1c(CN2CCCCC2)nc2cc([N+](=O)[O-])ccc21,·,10.6,11.9,-7.8,-185.4*,-0.1%
COC(=O)c1cc(C(=O)c2cc(Cl)ccc2O)coc1=N,0.8%,17.1,-172.0*,-1.8,-5.4,-1.3%
CC(C)n1ncc2c(C(=O)NCCc3ccc(S(N)(=O)=O)cc3)cc(C3CC3)nc21,31.6µM*,-2.1,-7.4,?,1.4,-6.9%
CCOc1ccc(CN2CCN(Cc3cccc4nonc34)CC2CCO)cc1 (configuration not stated),·,3.5,-76.7*,1.4,-115.7*,-2.6%
COc1ccc(CN(C)CC(=O)c2c(N)n(Cc3ccccc3)c(=O)n(C)c2=O)c(OC)c1,0.0%,-15.0,-7.3,-1.0,?,-5.6%
COc1ccc(N2CCN(C(c3ccccc3)c3nnnn3C(C)(C)C)CC2)cc1 (configuration not stated),-6.7%,·,·,·,·,·
Cc1ccc2nc(CO)[nH]c2c1,1.4%,·,·,·,·,·
COc1ccc(CNc2nc(-c3cccnc3)nn2S(C)(=O)=O)cc1,·,?,1.5,2.0,-75.6*,2.9%
O=C1Cc2ccccc2C(c2ccc(Br)cc2)N1 (configuration not stated),-0.8%,26.5,-5.6,-1.1,-7.2,-5.2%
CCOc1cc(S(=O)(=O)N2CCN(Cc3ccccc3)CC2)ccc1Br,-1.3%,-4.4,-9.9,1.7,-81.6*,·
Cc1ccc(C)c(S(=O)(=O)c2nnn3c2nc(NC2CCCC2)c2sccc23)c1,31.6µM*,·,·,·,·,·
CCCOc1ccc(-c2nc(C#N)c(N3CCN(C)CC3)o2)cc1,31.6µM*,-5.3,1.5,27.5,4.3,-5.0%
